Results on seven molecules are retold here after paper PMC8222333, “AsCas12a ultra nuclease facilitates the rapid generation of therapeutic cell medicines”.

Residue numbers refer to the chain shown, from its start.

B1: TCTC (dsDNA)
DNA 1: GCTATCTAGTGCTCAGTACGCACTGTCTCAGGAAACTTCTGGCAGGACCAGGTCATGAGATCGGAAGAGCACACGTCTGAACTCCAGTCA
DNA 2: TGACTGGAGTTCAGACGTGTGCTCTTCCGATCTCATGACCTGGTCCTGCCAGAAGTTTCCTGAGACAGTGCGTACTGAGCACTAGATAGC
RNA: AAUUUCUACUCUUGUAGAUAGGAAACUUCUGGCAGGACC
B2: TGTC (dsDNA)
DNA 1: B1 DNA 1 with C27G
DNA 2: B1 DNA 2 with G64C
RNA: B1 RNA
B3: TTAA (dsDNA)
DNA 1: B1 DNA 1 with C27T, T28A, C29A
DNA 2: B1 DNA 2 with G62T, A63T, G64A
RNA: B1 RNA
B4: TGTA (dsDNA)
DNA 1: B1 DNA 1 with C27G, C29A
DNA 2: B1 DNA 2 with G62T, G64C
RNA: B1 RNA
B5: TTAC (dsDNA)
DNA 1: B1 DNA 1 with C27T, T28A
DNA 2: B1 DNA 2 with A63T, G64A
RNA: B1 RNA
B6: TTCA (dsDNA)
DNA 1: B1 DNA 1 with C27T, T28C, C29A
DNA 2: B1 DNA 2 with G62T, A63G, G64A
RNA: B1 RNA
B7: TCTG (dsDNA)
DNA 1: B1 DNA 1 with C29G
DNA 2: B1 DNA 2 with G62C
RNA: B1 RNA

In one experiment the target is dAsCas12a WT (Acidaminococcus sp., UniProt U2UMQ6 1-1307, D908A;E993A;D1235A). In words: Spec-seq (native PAGE EMSA with sequencing of bound and unbound); 25 mM Tris-HCl pH 7.4, 150 mM KCl, 5 mM MgCl2, 10% glycerol, 1 mM DTT, 40 ng/uL salmon sperm DNA; 400 nM Cas12a, 480 nM crRNA, 50 nM library, 37 C 1 h; native P; high values mean tight binding.
Conditions: not given
For the molecule B1, the binding signal was -5.94 lnKA.

Take B2: the binding signal was -8.93 lnKA.

In the case of B3, the binding signal is -8.61 lnKA.

B4 gave a binding signal of -7.99 lnKA.

Consider B5, for which the binding signal was -8.99 lnKA.

As for B6, the binding signal is -7.22 lnKA.

Molecule B7 registered a binding signal of -6.99 lnKA.

A further experiment has as its target dAsCas12a Ultra (Acidaminococcus sp., UniProt U2UMQ6 1-1307, M537R;F870L;D908A;E993A;D1235A). In words: Spec-seq (native PAGE EMSA with sequencing of bound and unbound); 25 mM Tris-HCl pH 7.4, 150 mM KCl, 5 mM MgCl2, 10% glycerol, 1 mM DTT, 40 ng/uL salmon sperm DNA; 400 nM Cas12a, 480 nM crRNA, 50 nM library, 37 C 1 h; native PAGE at room temperature; high values mean tight binding. As to conditions: protein: recombinant.
Consider B1, for which the binding signal is -3.61 lnKA.

Regarding B2, the binding signal is -7.57 lnKA.

For B3, the binding signal is -7.33 lnKA.

Consider B4, for which the binding signal was -6.4 lnKA.

B5: the binding signal was -7.13 lnKA.

With B6, the binding signal is -4.73 lnKA.

With B7, the binding signal is -4.53 lnKA.

The next experiment has as its target dAsCas12a E174R (Acidaminococcus sp., UniProt U2UMQ6 1-1307, E174R;D908A;E993A;D1235A). Described as above. As to conditions: protein: recombinant.
For B1, the binding signal is -3.18 lnKA.

As for B2, the binding signal was -7.56 lnKA.

Turning to B3, the binding signal was -7.28 lnKA.

Consider B4, for which the binding signal was -6.64 lnKA.

For the molecule B5, the binding signal is -6.79 lnKA.

Take B6: the binding signal is -3.99 lnKA.

On to B7, for which the binding signal was -4.57 lnKA.

For another experiment, the target named is dAsCas12a S542R (Acidaminococcus sp., UniProt U2UMQ6 1-1307, S542R;D908A;E993A;D1235A). The description is as above. As to conditions: protein: recombinant.
As to B1, the binding signal is -4.47 lnKA.

Take B2: the binding signal is -7.52 lnKA.

B3: the binding signal is -6.82 lnKA.

In the case of B4, the binding signal was -6.54 lnKA.

Turning to B5, the binding signal is -6.51 lnKA.

Take B6: the binding signal was -1.85 lnKA.

As for B7, the binding signal is -5.38 lnKA.

A further experiment addresses dAsCas12a K548R (Acidaminococcus sp., UniProt U2UMQ6 1-1307, K548R;D908A;E993A;D1235A). The experiment is described as above. The settings on record: protein: recombinant.
As for B1, the binding signal is -8.65 lnKA.

As for B2, the binding signal was -6.58 lnKA.

For B3, the binding signal is -8.66 lnKA.

On to B4, for which the binding signal is -7.23 lnKA.

For the molecule B5, the binding signal is -8.18 lnKA.

In the case of B6, the binding signal is -6.86 lnKA.

A further experiment has as its target d-enCas12a (Acidaminococcus sp., UniProt U2UMQ6 1-1307, E174R;S542R;K548R;D908A;E993A;D1235A). The experiment is described as above. The settings on record: protein: recombinant.
B1: the binding signal was -3.15 lnKA.

Regarding B2, the binding signal was -0.999 lnKA.

Consider B3, for which the binding signal was -3.79 lnKA.

Consider B4, for which the binding signal was -0.876 lnKA.

On to B5, for which the binding signal is -1.59 lnKA.

As to B6, the binding signal was -0.506 lnKA.

Take B7: the binding signal was -4.86 lnKA.

For the next experiment, the target named is d-enCas12a-Ultra (Acidaminococcus sp., UniProt U2UMQ6 1-1307, E174R;S542R;K548R;M537R;F870L;D908A;E993A;D1235A). The experiment is described as above. The settings on record: protein: recombinant.
As for B1, the binding signal is -0.761 lnKA.

B2: the binding signal is -0.323 lnKA.

Regarding B3, the binding signal was -1.68 lnKA.

In the case of B4, the binding signal was -0.296 lnKA.

Take B5: the binding signal is -0.507 lnKA.

In the case of B6, the binding signal is -0.166 lnKA.

B7: the binding signal was -1.79 lnKA.
